Screening data as filed in PubChem.
Only some compounds are listed: those with a hit (about 1.3% of all), similar ones and a draw of the others.
AmpC inh detg: qHTS Inhibitors of AmpC Beta-Lactamase (assay with detergent); P00811; AmpC hydrolysis of nitrocefin, absorbance 480 nm, 0.01% Triton; Potency, µM (top dose mostly 114 µM), usual class: inhibitors; hit rate 0.041% among 370,000; further: nearly all actives have a fitted effect of over 25% in size
Target sequence (P00811 whole entry, looked up): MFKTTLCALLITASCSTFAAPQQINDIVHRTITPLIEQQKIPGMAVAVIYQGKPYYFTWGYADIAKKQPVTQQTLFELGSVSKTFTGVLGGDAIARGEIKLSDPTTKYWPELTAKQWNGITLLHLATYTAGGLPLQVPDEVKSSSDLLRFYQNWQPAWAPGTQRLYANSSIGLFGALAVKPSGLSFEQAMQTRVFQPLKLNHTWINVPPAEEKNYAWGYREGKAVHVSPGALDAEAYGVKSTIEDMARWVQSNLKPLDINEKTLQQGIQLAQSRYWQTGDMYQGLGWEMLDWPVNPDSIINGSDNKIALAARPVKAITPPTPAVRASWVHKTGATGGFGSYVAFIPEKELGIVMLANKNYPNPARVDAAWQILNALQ
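20 mM phosphate pH 7.0 + 0.01% (detergent screen) or 0.0001% Triton X-100; 5.3 nM AmpC reagent; cpd preinc 15 min RT; nitrocefin (800 uM stock) to start; A480 q20 s × 4 min; Activity was normalised to no-enzyme and no-compound control wells.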
SARS PLpro yeast: qHTS of Yeast-based Assay for SARS-CoV PLP; Potency, µM (highest dose often 32.9 µM), actives largely listed as activators; S. cerevisiae expressing SARS-CoV PLpro, growth rescue; hit rate 0.19% among 330,000; AID 485353, 2010; calls by dose curve; further: nearly all actives have a fitted effect of over 55% in size
Vaccinia Venus: qHTS for Stage-Specific Inhibitors of Vaccinia Orthopoxvirus: Venus Reporter Primary qHTS; Vaccinia virus Venus reporter expression, fluorescence; Potency, µM (highest dose often 36.5 µM), usual class: inhibitors; hit rate 0.46% among 330,000; calls by dose curve; tested in A549 cells; further: nearly all actives have a fitted effect of over 30% in size
AmpC inh no detg: qHTS Inhibitors of AmpC Beta-Lactamase (assay without detergent); Potency, µM (top dose mostly 57.1 µM), most hits filed as inhibitors; P00811; AmpC nitrocefin hydrolysis, absorbance 480 nm, 0.0001% Triton; hit rate 0.52% among 330,000; AID 485341, 2010; further: nearly all actives have a fitted effect of over 20% in size
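20 mM phosphate pH 7.0 + 0.01% (detergent screen) or 0.0001% Triton X-100; 5.3 nM AmpC reagent; cpd preinc 15 min RT; nitrocefin (800 uM stock) to start; A480 q20 s × 4 min; Activity was normalised to no-enzyme and no-compound control wells.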
VACV mCherry inh: qHTS for Stage-Specific Inhibitors of Vaccinia Orthopoxvirus: mCherry Reporter Primary qHTS; Vaccinia virus mCherry reporter infection, fluorescence; Potency, µM (highest dose often 36.5 µM), actives largely listed as inhibitors; hit rate 0.63% among 310,000; AID 720579, 2013; calls by dose curve; tested in A549 cells; further: nearly all actives have a fitted effect of over 35% in size
Numbers stand for hits; i = inactive; ? = inconclusive; nt = no result given; ! = not active in a repeat; [ ] = dose if it differs, or a comment. Unless noted, the call rests on the fitted dose curve; in most records, active means well fitted curve in the direction sought with a large enough effect; inconclusive means small, poorly fitted or top-dose-only effect, or another doubt; inactive means no such curve, though single readings can be large; an effect the other way counts as inactive or inconclusive.

SMILES	AmpC inh detg	SARS PLpro yeast	Vaccinia Venus	AmpC inh no detg	VACV mCherry inh
Cc1nnc(N/N=C/c2ccccc2O)n1N	i	i	?	i	?
COc1ccc(-c2cc(NC=O)c3ncc(-c4cccc(C(C)=O)c4)n3c2)cc1	nt	nt	?	nt	13µM
O=C(N/N=C/c1ccc(OCc2ccc(F)cc2)cc1)c1ccccc1	i	i	i	i	?
COc1ccc(S(=O)(=O)N(C)C[C@H]2Oc3c(NC(=O)Nc4ccc(C(F)(F)F)cc4)cccc3C(=O)N([C@H](C)CO)C[C@@H]2C)cc1	nt	i	10µM	i	?
c1coc(-c2ccc3ncnc(NCc4cccs4)c3c2)c1	i	i	nt	i	nt
O=C(NCC(c1cccnc1)N1CCc2ccccc21)c1ccc(Cl)cc1 (configuration not stated)	i	nt	?	nt	i
N#CCSc1nnc(-c2ccc3c(c2)OCO3)o1	i	i	?	i	11µM
COc1ccc(O)c(/C=N/NC(=S)Nc2cccnc2)c1	i	i	?	i	11µM
Cc1ccc(S(=O)(=O)c2nc(-c3ccccc3F)oc2NCc2ccccc2)cc1	i	nt	i	nt	i
O=C(CCc1c[nH]c2ccccc12)N1CCC(n2c(C3CCCO3)nc3cc(C(F)(F)F)ccc32)CC1 (configuration not stated)	nt	nt	i	nt	i
COc1ccc([N+](=O)[O-])c(S(=O)(=O)c2ccccc2)n1	?	i	11µM	i	11µM
Cc1ccccc1-c1nc(CS(=O)(=O)CC(=O)NCCCc2ccccc2)c(C)o1	i	nt	i	nt	i
Cc1ccc(-c2csc(N3CCN(CCCn4c(C(F)(F)F)nc5ccccc54)CC3)n2)cc1	i	i	i	i	i
COc1ccc(-c2cc(C)cc3c2OC(CNC(=O)/C=C/c2ccncc2)C3)nn1 (configuration not stated)	nt	nt	i	nt	i
NC(=O)c1cccn1-c1ncc(C(F)(F)F)cc1Cl	i	i	i	i	i
COC(=O)CCC(C)C1CCC2C3CC[C@H]4CC(O)CC[C@@]4(C)C3CC(O)[C@]12C (some centres not stated)	nt	nt	10µM	nt	?
Cc1ccc(Cl)cc1NC(=O)Nc1cccs1	i	i	i	14µM	?
CCCC(=O)Nc1nc2c(s1)COc1ccccc1-2	i	i	i	i	i
CC(C)CCNC(=O)c1cc([N+](=O)[O-])ccc1N1CCOCC1	i	i	i	i	i
COc1cccc(CNC(=O)c2c(OC)cc(=O)n3c2CCN(C(=O)c2cc(C)ccc2C)CC3)c1	nt	nt	i	nt	i
O=C(Nc1ncnc2nc[nH]c12)c1ccccc1	nt	nt	i	nt	i
C=C1CCC[C@]2(C)C[C@H]3OC(=O)C(CN(C)CC(OC)OC)[C@H]3CC12 (some centres not stated)	i	i	?	i	0.891µM
COC(=O)[C@@H]1CCCN1Cc1ccc2c(c1)CN(Cc1nccs1)CCO2	nt	nt	i	nt	i
Cc1ccc(N2C(N)=C(C#N)C(c3cccnc3)C3=C2CCCC3=O)cc1 (configuration not stated)	i	i	i	i	i[1.46 µM]
CCc1nc(N)nc(N)c1-c1ccc(Cl)c(N=[N+]=[N-])c1	nt	nt	5.6µM	nt	?
SMILES	AmpC inh detg	SARS PLpro yeast	Vaccinia Venus	AmpC inh no detg	VACV mCherry inh
CNS(=O)(=O)c1ccc2nc(NC(=O)/C=C/c3ccco3)sc2c1	i	i	?	i	6.3µM
CC(C)(C)NC(=O)C(c1ccc(-c2ccccc2)cc1)N(C[C@H]1CC[C@@H]([C@@H]2CC[C@H](CO)O2)O1)C(=O)c1ccc(-c2ccccc2)cc1 (some centres not stated)	nt	i	?	i	28µM
O=C(NCC1Cc2cc(F)cc(-c3cccnc3)c2O1)c1cnn(-c2ccccc2)c1 (configuration not stated)	nt	nt	i	nt	i
Cc1cccc(C(=O)N(Cc2ccco2)Cc2ccccc2F)c1	i	nt	i	nt	i
CCN(CC)C(=O)C1=C(C)N(Cc2ccc(C(C)(C)C)cc2)C(=O)C(CC(=O)NC(c2ccccc2)c2ccccc2)C1 (configuration not stated)	nt	nt	12.6µM	nt	?
O=C1C(=O)c2cccnc2-c2ncccc21	nt	nt	14µM	nt	6.3µM
Cc1csc(N/N=C/c2c(F)cccc2Cl)n1	i	i	5µM	i	3.5µM
O=C(N/N=C(\c1ccccc1)c1ccccn1)c1cccc([N+](=O)[O-])c1	i	i	?	i	?
COC(=O)C1CCCCN1Cc1ccc2c(c1)CN(C1CCSCC1)CCO2 (configuration not stated)	nt	nt	i	nt	i
CC(C)(C)C(=O)Nc1nc(-c2ccc3c(c2)OCO3)cs1	?	i	i	i	i
COc1ccccc1C1CN(Cc2c(C)nc3sccn23)Cc2ccccc2O1 (configuration not stated)	nt	nt	i	nt	i
CCC[N+](C)(C)c1ccc(/C=C/c2ccnc3ccccc23)cc1	nt	nt	i	nt	i
CC1O[C@@H](O[C@@H]2C(O)C[C@H](O[C@@H]3C(O)C[C@@H](OC4CC[C@@]5(C)C6CC(O)[C@@]7(C)C(C8=CC(=O)OC8)CC[C@@]7(O)C6CC[C@@H]5C4)OC3C)OC2C)CC(O)[C@H]1O (some centres not stated)	nt	nt	1µM	nt	1µM
CC(C)(C)C(=O)Nc1nc2c(s1)COc1ccccc1-2	?	?	?	0.71µM	i
O=C(CCS(=O)(=O)c1ccc(Cl)cc1)Nc1nnc(-c2cccs2)o1	?	i	?	i	?
O=C(c1cccnc1)C1CCCN(Cc2ccc3c(c2)CN(C(=O)c2cnccn2)CCO3)C1 (configuration not stated)	nt	nt	i	nt	i
CCc1nnc(NC(=O)CSc2nnc3ncccn23)s1	i	i	i	0.32µM	i
Cc1cc(C)cc(NC(=O)Nc2ccc(N3CCCCC3)cc2)c1	i	i	i	16µM	?
O=C(NN=Cc1cc(Cl)ccc1[N+](=O)[O-])c1cccc2ccccc12	nt	nt	i	nt	i
CC(=O)OC1CC2(O)C3CCC4CC(O)CCC4(C)C3CCC2(C)C1C1=CC(=O)OC1 (configuration not stated)	nt	nt	?	nt	35µM
COc1cc(OC)c(N(C)S(=O)(=O)c2cccc(C(=O)OCC(=O)c3c[nH]c4ccccc34)c2)cc1Cl	?	i	i	4µM	i
CC(C)N1CCN(C(=O)c2cnn(-c3nccc(-c4ccc5c(c4)OCO5)n3)c2-c2ccco2)CC1	nt	nt	i	nt	?
CCCNC(=O)C1(C)CCN(Cc2cc(C(F)(F)F)ccc2Cl)C1 (configuration not stated)	nt	nt	i	nt	i
CC(=O)N1CCc2c(sc3c2c(=O)n(-c2ccc(C)cc2)c(=O)n3Cc2c(F)cccc2Cl)C1	i	nt	i	nt	i
CCCCCCCCCC[n+]1cccc(Br)c1	nt	nt	?	nt	i
SMILES	AmpC inh detg	SARS PLpro yeast	Vaccinia Venus	AmpC inh no detg	VACV mCherry inh
CC(C)CCNC(=O)Cn1cc2c(n1)CCCCC2	?	i	nt	45µM	nt
COc1cc(Cl)c(C)cc1NC(=O)c1cc2ccc3cccnc3c2[nH]1	i	nt	i[7.34 µM]	nt	i[7.34 µM]
Cc1ccccc1C1(CC(=O)N2CCC[C@H]2C(N)=O)CC(=O)N(C2CCCC2)C1=O (some centres not stated)	nt	nt	i	nt	i
CC1Oc2ccccc2C=C1/C=N/Nc1ccc(C(=O)O)cc1 (configuration not stated)	i	i	i	i	12.6µM
O=C(CCN1C(=O)/C(=C\c2cccs2)SC1=S)NC1=NCCS1	i	i	i	i	i
COc1cc2c(NC3CCN(C)CC3)nc(N3CCCN(C)CC3)nc2cc1OCCCCN(C)C	nt	nt	10µM	nt	?
